Screening results as filed in PubChem BioAssay.
AmpC inh det: AmpC beta-lactamase inhibition, detergent assay; purified AmpC, nitrocefin hydrolysis with detergent; Potency, µM (doses to about 28.7 µM), without a hit: top-dose activity change, negative = inhibition; actives 0.09% (n = 71,000); AID 584; active means well fitted curve in the direction sought with a large enough effect; inconclusive means small, poorly fitted or top-dose-only effect; further: on the % scale 0 is the no-effect control and ±100 the full control effect
Target sequence (P00811 whole entry, looked up): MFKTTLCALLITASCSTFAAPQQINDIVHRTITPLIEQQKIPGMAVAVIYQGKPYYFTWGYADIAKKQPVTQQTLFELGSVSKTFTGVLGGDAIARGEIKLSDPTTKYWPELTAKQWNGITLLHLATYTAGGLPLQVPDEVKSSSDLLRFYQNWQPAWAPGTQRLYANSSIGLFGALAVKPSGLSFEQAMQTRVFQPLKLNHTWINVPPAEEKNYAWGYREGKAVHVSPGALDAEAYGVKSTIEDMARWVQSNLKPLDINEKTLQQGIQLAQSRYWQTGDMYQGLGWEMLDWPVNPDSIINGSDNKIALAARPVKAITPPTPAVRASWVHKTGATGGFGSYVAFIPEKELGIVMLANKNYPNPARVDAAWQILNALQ
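E. coli AmpC (5.3 nM) in 20 mM phosphate pH 7.0 with 0.01% Triton X-100, preincubated 15 min RT with compound; nitrocefin (2 uL of 800 uM stock) hydrolysis followed by 480 nm absorbance every 20 s over 4 min.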
SmPrx2 inh: blocks S. mansoni peroxiredoxin 2 enzymatic activity; S. mansoni Prx2 activity coupled to TGR/GSH (TGR is thioredoxin glutathione reductase), NADPH fluorescence loss, qHTS; Potency, µM; actives 0.07% (n = 65,000); AID 448
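Activity is read as the drop in NADPH fluorescence (365/450 nm), recorded every 30 sec for 8 min after H2O2 addition. Prx2 is coupled to TGR-driven NADPH oxidation through glutathione, in phosphate buffer pH 7.4.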
Anthrax LT inh: anthrax lethal toxin internalization inhibition; Cells, anthrax lethal toxin internalization, FRET ratio (460/530); actives 0.67% (n = 70,000); Potency, µM (top dose mostly 40 µM), for the others: at the highest dose activity change, negative = inhibition, most hits filed as inhibitors; AID 912; further: on the % scale 0 is the no-effect control and ±100 the full control effect; nearly all actives have a fitted effect of over 50% in size
AmpC inh no det: blocks E. coli AmpC beta-lactamase in absence of detergent | P00811 | AmpC nitrocefin hydrolysis, absorbance 480 nm, no detergent | Potency, µM (top dose mostly 28.7 µM), for the others: at the top dose activity change, negative = inhibition | actives 1.8% (n = 71,000) | AID 585; further: % of control where 0% means no effect
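AmpC, 20 mM phosphate pH 7.0; 15 min cpd preinc, RT; start with nitrocefin (800 uM stock); A480 kinetic read, 20 s intervals, 4 min. No-enzyme wells = negative control.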
* marks the source's active call; other numbers are inactive results; ? = inconclusive; nt = no result shown; ! = not confirmed by another sample; [ ] = another dose, or the depositor's remark. Shown are actives, neighbours in structure and some others; about 2.4% of the full set was active somewhere. Unless noted, the call rests on the fitted dose curve. Potency means the concentration at half of the fitted maximal effect.

SMILES	AmpC inh det	SmPrx2 inh	Anthrax LT inh	AmpC inh no det
CCN(c1cccc(C)c1)S(=O)(=O)c1cccc2nsnc12	-3%	>57	-8%	5%
COc1cccc(NC(=O)Cn2nnc(C(=O)Nc3ccccc3)c2N)c1	0%	>57	7%	-13%
FC(F)(F)c1cc(-c2ccco2)nc(NCc2ccco2)n1	16%	>57	?	-7%
Cc1cc(=O)oc2cc(NC(=O)C3COc4ccccc4O3)ccc12 (stereo not drawn)	-4%	>57	?	10µM*
O=C(O)CCc1c2ccc(=O)c(O)c-2oc2c(O)c(O)ccc12	-26%[5.75 µM]	>57	-26%[8 µM]	2.5µM*
Cc1nc2c3ccccc3n(CC(=O)c3ccc(F)cc3)c(=O)n2n1	14%	>57	?	4µM*[single pt active]
Nc1nc2n(n1)C(c1ccccc1)CC(c1ccc(F)cc1)N2 (stereo not drawn)	14%	>57	-1%	4µM*[single pt active]
O=C(CCc1ccccc1)N1CCN(CCO)CC1	11%	>57	-8%	4µM*[single pt active]
CCNc1sc(C(=O)c2cccs2)c(N)c1-c1nc2ccccc2s1	9%	>57	?	0.02µM*
CCCc1nnc(NC(=O)NCCN2C(=O)C3C4C=CC(C4)C3C2=O)s1 (stereo not drawn)	14%	>57	2%	4µM*[single pt active]
CCCCOc1ccc(CN2CCC(O)CC2)cc1	9%	nt	-7%	3%
Cc1ccc(OCCCC(=O)Nc2ccc(S(=O)(=O)Nc3cc(C)on3)cc2)cc1	7%	>57	4%	10µM*[single pt active]
O=C(O)CC(CC(=O)Nc1nncs1)c1ccccc1 (stereo not drawn)	-5%	>57	4%	-21%
CC(=O)N1CCN(c2ccc(NC(=O)c3ccc(C(C)(C)C)cc3)cc2)CC1	7%	>57	10µM*	123%
COCCNc1nc(-c2cccc(NS(C)(=O)=O)c2)nc2ccccc12	4%	>57	-4%	26%
CCOc1ccc(C2CC(c3cccc(C)c3)n3ncnc3N2)cc1 (stereo not drawn)	13%	>57	-13%	83%
CCN1CCN(c2cc(C)c3cc(NC(=O)c4cncc(Br)c4)ccc3n2)CC1	-4%	>57	25µM*	112%
Cc1c(NC(=O)c2ccc(N3C(=O)C4C5C=CC(C5)C4C3=O)cc2)c(=O)n(-c2ccccc2)n1C (stereo not drawn)	-3%	>57	?	0%
COc1ccc(OC)c(NC(=O)c2cc3n(n2)C(C(F)(F)F)CC(c2ccc4c(c2)OCO4)N3)c1 (stereo not drawn)	4%	>57	-29%	34%
CCn1c(SCC(=O)Nc2oc(-c3ccccc3)c(-c3ccccc3)c2C#N)nnc1-c1ccco1	-3%	>57	?	?
CC1CCCCC1NC(=O)c1ccc(N2CCCC2=O)cc1 (stereo not drawn)	2%	>57	14%	-3%
COc1ccc(NC(=O)NCCCN2CCN(c3cc(C)ccc3C)CC2)cc1	12%	>57	?	4µM*[single pt active]
O=C(Nc1nc(-c2ccccn2)cs1)C1COc2ccccc2O1 (stereo not drawn)	12%	>57	?	10%
O=C(Cn1c(-c2ccccc2)noc1=O)Nc1ccc(N2CCCCCC2)cc1	-2%	>57	?	13µM*
Cc1ccccc1CS(=O)(=O)c1nnc([C@H](CC(C)C)NC(=O)OC(C)(C)C)o1	7.9µM*	>57	?	10µM*
SMILES	AmpC inh det	SmPrx2 inh	Anthrax LT inh	AmpC inh no det
CCCC(=O)N1CCN(c2ccc(NC(=O)c3cc4ccccc4o3)cc2Cl)CC1	-2%	>57	6.3µM*	50%
O=C(O)c1cc[c]([Hg][Cl])cc1	-8%	0.44*	?	-10%
O=C(CSc1nnc(-c2cc3ccccc3cc2O)n1Cc1ccco1)c1ccc(F)cc1	22%	>57	?	10µM*
O=S(=O)(Nc1ccc2nc(-c3ccc(Br)o3)[nH]c2c1)c1ccccc1	10%	>57	nt	3.2µM*
O=C(C1CCCN(S(=O)(=O)c2cccnc2)C1)N1CCN(c2ccccn2)CC1 (stereo not drawn)	12%	>57	?	4µM*[single pt active]
CCCCC(c1nnnn1Cc1ccco1)N1CCN(c2nc3ccccc3s2)CC1 (stereo not drawn)	-2%	>57	10µM*	37%
CN1CCCC[C@@H]1CCN1c2ccccc2Sc2ccc(S(C)=O)cc21 (stereo partly drawn)	-2%[5.75 µM]	>57	-1%[8 µM]	-2%[5.75 µM]
C=N[C@H](C(=O)N[C@@H]1C(=O)N2[C@@H]1SC(C)(C)[C@@H]2C(=O)O)c1ccccc1	0.16µM*	>57	?	0.13µM*
COc1ccc(C2CC(c3c(Cl)cccc3Cl)n3nc(N)nc3N2)cc1 (stereo not drawn)	7%	>57	?	4µM*[single pt active]
CCN1CCN(CCCNC(=O)c2cc3cc4ccc(OC)cc4nc3o2)CC1	-3%	>57	?	34%
Cn1cc(C(=O)c2ccccc2)c2ccccc21	10%	>57	-23%	4µM*[single pt active]
CSc1nnc(Cc2cc(=O)[nH]c(=O)[nH]2)n1-c1cccc(C)c1	7%	>57	-6%	-16%
Cc1nc(NCc2ccccc2)c2nc(-c3ccccc3)n(C3CCN(Cc4ccccc4)C3)c2n1 (stereo not drawn)	15%	nt	?	70%
CSc1nc(-c2ccco2)nn1C(=O)c1ccc(C)cc1	12%	>57	?	4µM*[single pt active]
CC(C)C(C(=O)NC(C)(C)C)N1C(=O)c2ccccc2C1=O (stereo not drawn)	1%	nt	-2%	6%
COC(=O)c1cncn1C(C)c1ccccc1 (stereo not drawn)	-3%	>57	4%	-2%
CC1=C(C(=O)OC(C)C)C(c2cccnc2)n2ncnc2N1 (stereo not drawn)	8%	>57	26%	4µM*[single pt active]
O=C(CCCCCN1C(=O)CCC1=O)NCc1ccccc1	-1%	>57	?	-3%
Cc1ccccc1C1CC(c2ccc(F)cc2)Nc2nc(N)nn21 (stereo not drawn)	12%	>57	?	4µM*[single pt active]
Cc1cc(S(=O)(=O)N2CC(=O)N(CCc3ccccc3)C(=O)C2)ccc1F	-1%	>57	1%	5%
COc1ccccc1CN1CC(C(=O)NCC2CCCO2)CC1=O (stereo not drawn)	-3%	>57	8%	-9%
O=C(Nc1cccc(Cn2cccn2)c1)c1cc2c(s1)CCCC2	-9%	>57	?	-13%
CCOc1ccc(Cn2nnc(C(=O)NCc3ccc(OC)cc3)c2N)cc1	15%	>57	-16%	4µM*[single pt active]
COc1ccc(CCn2c(SCC(=O)Nc3cc(C)on3)nc3ccccc3c2=O)cc1OC	-3%	>57	?	33%
Oc1ccc(Cl)cc1Sc1cc(Cl)ccc1O	-3%[5.75 µM]	>57	5µM*!	-12%[5.75 µM]
Cc1ccc2oc(=O)c3cc(C(=O)NCCN4CCN(C)CC4)sc3c2c1	14%	>57	-17%	4µM*[single pt active]
Cc1c(NC(=O)C(C)Sc2nnc(-c3ccccc3)o2)c(=O)n(-c2ccccc2)n1C (stereo not drawn)	-3%	>57	1%	-3%
COc1cc(OC)c(C(=O)Oc2ccc3c(c2)OCO3)cc1OC	-2%	>57	?	47%
COCCNC(=O)CC(NS(=O)(=O)c1ccc(C)cc1)c1ccco1 (stereo not drawn)	20%	>57	-1%	-6%
